± gives the standard deviation of the averaged measurements. Over roughly 33,000 sequences, “E-score (rank enrichment, -0.5 to 0.5)” has its median near -0.0075; the highest 2% begin near 0.23. The entries come from a sample that favours the highest values as a whole.
Tested on: WT Max(13-93) synthetic (M65Nle)
Assay: PBM 8-mer E-score (E-score (rank enrichment, -0.5 to 0.5)); higher = stronger preferential binding
Method: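 Protein binding microarray (universal PBM chip covering all 10-mers in fixed probe flanks) with chemically synthesized human Max(13-93) bHLH-LZ analogs (not full-length Max) bearing noncanonical residues (hArg, Tha, Aib, Nle at 65) and aromatic Cys staples. Read-out per 8-mer (and its reverse complement): E-score (rank-based enrichment, -0.5 to 0.5) and Z-score of median probe intensity.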

Row | Sequence | PBM 8-mer E-score
1 | ATCATATA | 0.204 ± 0.012
2 | ACACGCGG | 0.281 ± 0.03
3 | GCGTTTTA | 0.0184 ± 0.062
4 | AATGTCAA | 0.0117 ± 0.23
5 | AGGCCTGG | -0.294 ± 0.061
6 | CGTCGGGA | -0.106 ± 0.096
7 | CTTGATTA | 0.12 ± 0.025
8 | ATGCGCAT | 0.285 ± 0.06
9 | AAACAAAT | 0.275 ± 0.05
10 | AAATCTCG | 0.017 ± 0.054
11 | AACGTAGT | -0.0406 ± 0.12
12 | ATCGTCTC | -0.00218 ± 0.023
13 | CCGAAACC | -0.199 ± 0.026
14 | CCGTTAGC | -0.112 ± 0.12
15 | ATATATGG | 0.244 ± 0.055
16 | CTGATCAG | -0.107 ± 0.14
17 | AATTTATC | 0.15 ± 0.049
18 | CGCATTAA | -0.00629 ± 0.02
19 | AGATGGAC | -0.09113 ± 0.00061
20 | AAATGACC | 0.0445 ± 0.18
21 | AATACATT | 0.132 ± 0.098
22 | ATTTCTAG | 0.0411 ± 0.07
23 | ACAATACC | 0.249 ± 0.069
24 | AACAACAC | 0.248 ± 0.025
25 | ATAGTCAG | 0.0518 ± 0.079

Row | Sequence | PBM 8-mer E-score
26 | CAGGAATC | -0.216 ± 0.02
27 | CTATAAAC | -0.0175 ± 0.061
28 | CGTGCCGC | 0.0425 ± 0.15
29 | ACGTGTAA | 0.35 ± 0.019
30 | AGTTAACA | 0.0439 ± 0.0024
31 | AATGATAA | 0.146 ± 0.062
32 | ACTCGTTA | -0.0291 ± 0.015
33 | AGACATCT | 0.0328 ± 0.02
34 | CCTCGACC | -0.128 ± 0.09
35 | GGATAAAA | 0.116 ± 0.12
36 | CAAAATGA | 0.287 ± 0.014
37 | ATAACGTG | 0.261 ± 0.046
38 | CAAACCTA | 0.0613 ± 0.11
39 | AAATGATA | 0.197 ± 0.029
40 | GATAATCA | 0.253 ± 0.14
41 | TGAGATCA | -0.0342 ± 0.1
42 | CCATCACC | 0.144 ± 0.01
43 | TACGTGGA | 0.109 ± 0.08
44 | CGCGTGTA | 0.29 ± 0.052
45 | ATAAAGTC | 0.258 ± 0.062
46 | GAGCCGGC | -0.26 ± 0.041
47 | CACCGCGA | -0.226 ± 0.025
48 | AAGGCTCC | -0.199 ± 0.056
49 | ACGGGCTG | -0.16 ± 0.005
50 | CAGATTGG | -0.114 ± 0.072

Row | Sequence | PBM 8-mer E-score
51 | ACATAAAA | 0.192 ± 0.085
52 | GTTTTAAA | 0.0916 ± 0.047
53 | AAACGTGA | 0.146 ± 0.13
54 | CATGTCCA | 0.124 ± 0.026
55 | CGACGCAA | -0.157 ± 0.015
56 | AGGTGGGA | 0.0263 ± 0.046
57 | CCGCACAA | -0.0967 ± 0.091
58 | ACTGCAGT | -0.0688 ± 0.15
59 | GGCGACTA | -0.0354 ± 0.12
60 | GCATTACA | 0.133 ± 0.049
61 | ACGTGAGA | 0.208 ± 0.0048
62 | ATTTCGTC | 0.242 ± 0.011
63 | AATAGGCA | 0.118 ± 0.0074
64 | AATTCATG | 0.132 ± 0.0098
65 | ATATTTAA | 0.302 ± 0.021
66 | ATTAATAC | 0.102 ± 0.0018
67 | CTGGGTAC | -0.201 ± 0.15
68 | GTCTTTAA | 0.0691 ± 0.12
69 | GCGTGGAC | 0.122 ± 0.16
70 | GCGTTTAA | 0.0231 ± 0.056
71 | AGACTGGC | -0.174 ± 0.07
72 | ACGTGACC | 0.298 ± 0.018
73 | AACAAGAT | 0.11 ± 0.095
74 | ATCATGTC | 0.186 ± 0.057
75 | ACGTGCGG | 0.254 ± 0.056

Row | Sequence | PBM 8-mer E-score
76 | AACCATGA | 0.145 ± 0.028
77 | ACATGTCA | 0.204 ± 0.057
78 | TAAACAGA | 0.128 ± 0.15
79 | CAAAACAC | 0.073 ± 0.066
80 | CCGTAGCC | -0.216 ± 0.071
81 | ACGTGTAT | 0.4013 ± 0.0019
82 | CAACAACA | 0.237 ± 0.027
83 | GTGAGTCA | -0.117 ± 0.064
84 | GCATATGA | 0.138 ± 0.034
85 | ACGTGGCG | 0.296 ± 0.05
86 | AAACATAA | 0.244 ± 0.059
87 | CGGAACAC | -0.0883 ± 0.0097
88 | TACGGTCA | -0.0681 ± 0.052
89 | AATTTAGC | 0.121 ± 0.065
90 | AGCATTTA | -0.11 ± 0.038
91 | ACTACAAC | 0.253 ± 0.024
92 | ACCTATTG | 0.157 ± 0.01
93 | GACAGTAC | 0.0423 ± 0.12
94 | CAATAATG | 0.0933 ± 0.042
95 | AATCTACG | -0.0669 ± 0.058
96 | CTCAAGAG | -0.266 ± 0.032
97 | ATAGGTAA | 0.0523 ± 0.015
98 | CATTTGAC | 0.0512 ± 0.021
99 | CATATTAG | 0.15 ± 0.046
100 | ACGCACAG | -0.0926 ± 0.096

Row | Sequence | PBM 8-mer E-score
101 | AAATGGGC | -0.1 ± 0.011
102 | CGACTAAA | -0.00903 ± 0.06
103 | ACGCCAGC | -0.269 ± 0.085
104 | ATTGTAGA | 0.302 ± 0.0094
105 | CACGACCC | -0.0381 ± 0.027
106 | TAAGGAGA | 0.0617 ± 0.054
107 | AGGGAGTC | -0.0877 ± 0.012
108 | TGCATGCA | 0.201 ± 0.039
109 | CAGAGGTA | 0.0024 ± 0.058
110 | TAGCTGGA | -0.111 ± 0.035
111 | TTATTAAA | 0.131 ± 0.26
112 | AAACACAC | 0.132 ± 0.011
113 | AATGTATC | 0.168 ± 0.036
114 | ACATGGAG | 0.198 ± 0.015
115 | GGGCATGA | -0.0171 ± 0.012
116 | CCTAGTCA | -0.0758 ± 0.01
117 | CCATGATA | 0.0793 ± 0.032
118 | GAACATGC | 0.164 ± 0.015
119 | ACTTAATA | 0.21 ± 0.015
120 | CTATATCC | 0.135 ± 0.012
121 | CTTACAAC | -0.0407 ± 0.16
122 | CTGCTATC | -0.116 ± 0.021
123 | AACGCGTC | -0.0583 ± 0.0094
124 | CCGGCACG | -0.00989 ± 0.099
125 | AAACCACA | 0.223 ± 0.0085

Row | Sequence | PBM 8-mer E-score
126 | GACTATAA | 0.13 ± 0.0092
127 | CACGTGAG | 0.404 ± 0.019
128 | CTATAAAA | 0.0799 ± 0.029
129 | ATCAAACA | 0.238 ± 0.041
130 | CCCTGAAG | -0.071 ± 0.03
131 | ACGTTATC | 0.133 ± 0.013
132 | AAGGTTGA | 0.14 ± 0.0094
133 | CCGGCCCA | -0.197 ± 0.085
134 | AATCAACA | 0.283 ± 0.051
135 | ATATAACG | 0.299 ± 0.0035
136 | ACAGGTTA | 0.0367 ± 0.075
137 | AAATACGC | 0.237 ± 0.027
138 | CGATTATC | -0.178 ± 0.066
139 | GACCCGAA | -0.196 ± 0.14
140 | ATTAATGA | 0.264 ± 0.076
141 | CTGAAAAA | -0.141 ± 0.0094
142 | TCCGGACA | -0.0731 ± 0.033
143 | ATAACCAC | 0.288 ± 0.07
144 | ATAGCCTG | -0.155 ± 0.11
145 | GATGTGAA | 0.15 ± 0.0086
146 | GTATAAGA | 0.176 ± 0.037
147 | AAAGAGAT | -0.0586 ± 0.1
148 | AGGTGTTG | -0.0777 ± 0.036
149 | AGACAGCG | -0.103 ± 0.063
150 | AAGTGATC | 0.00227 ± 0.17

Row | Sequence | PBM 8-mer E-score
151 | AGCCCCCC | -0.14 ± 0.14
152 | ACATGCAA | 0.185 ± 0.073
153 | AACCACAC | 0.173 ± 0.0082
154 | ATGTAACA | 0.239 ± 0.027
155 | AAACGTGG | 0.206 ± 0.021
156 | AACCACGC | 0.178 ± 0.04
157 | ACATATAC | -0.00226 ± 0.03
158 | GTTTGATA | 0.157 ± 0.13
159 | AAGTATAT | 0.0964 ± 0.13
160 | CTAATGGA | -0.125 ± 0.0031
161 | GTATTCAC | 0.0929 ± 0.016
162 | AGATACAG | 0.134 ± 0.061
163 | GATACTGA | -0.0332 ± 0.11
164 | GAATGTAA | 0.163 ± 0.13
165 | CACGTGAA | 0.388 ± 0.053
166 | GAAGGAGC | -0.0442 ± 0.0094
167 | CACCCGAG | -0.19 ± 0.056
168 | AGACACAG | -0.0614 ± 0.0067
169 | GTACACGA | 0.246 ± 0.037
170 | AGCATGTG | 0.295 ± 0.0053
171 | ACGTGCAA | 0.3 ± 0.035
172 | CCAAACTA | 0.165 ± 0.012

— the supplement of paper PMC12636033
